PubChem BioAssay (Tox21)
Results filed as inconclusive are left out. Where a call stands in place of a potency, no number is given. Values without a mark were called inactive. The source made the active and inactive calls. Calls come from the whole dose curve; as a rule, active = well fitted curve in the direction sought with a large enough effect in the repeat runs; inconclusive = weak or mixed curves; inactive = no such curve, though single readings can be large; an effect the other way counts as inactive or inconclusive.

experiment: qHTS assay to identify small molecule antagonists of the retinoid acid receptor (RAR) signaling pathway - cell viability counter screen (AID 1159551); details: C3RL4 cells viability, ATP luminescence (CellTiter-Glo), 6 h; series mostly up to 92.4 µM; note: nearly all actives have a fitted effect of over 35% in size
Procedure, shortened: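 Viability of C3RL4 cells is quantified from ATP by luminescence after 6 h treatment at 37 C with compounds and 1 uM retinol.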

Compound | Potency | activity change, negative = cytotoxicity
Nc1nc(Cl)nc2c1ncn2[C@@H]1O[C@H](CO)[C@@H](O)[C@@H]1F | inactive | –
Fc1c(F)c(F)c(Br)c(F)c1F | inactive | –
O=[N+]([O-])c1cccc(S(=O)(=O)NCCNS(=O)(=O)c2cccc([N+](=O)[O-])c2)c1 | inactive | –
O=C(C(=O)c1ccccc1)c1ccccc1 | inactive | –
C[C@]12CCC(=O)C=C1C=C[C@@H]1[C@@H]2CC[C@@]2(C)[C@H]1CC[C@@]21CCC(=O)O1 | inactive | –
CO[Si](C)(OC)OC | inactive | –
Cc1ccc(S(=O)(=O)NC2CCCCC2)cc1 | inactive | –
N#C/C(=C1/SC[C@@H](c2ccc(Cl)cc2Cl)S1)n1ccnc1 | inactive | –
Nc1ccc(Cl)cc1[N+](=O)[O-] | inactive | –
O=C1OCCN1/N=C/c1ccc([N+](=O)[O-])o1 | inactive | –
CC(=O)OCC(=O)[C@H]1CC[C@H]2[C@@H]3CCC4=CC(=O)CC[C@]4(C)[C@H]3CC[C@]12C | inactive | –
CCC(C)(O)CCC=C(C)C (stereo unspecified) | inactive | –
CCCC(=O)O[C@]1(C(=O)COC(=O)CC)CC[C@H]2[C@@H]3CCC4=CC(=O)CC[C@]4(C)[C@H]3[C@@H](O)C[C@@]21C | – | -1.52% [at 19 µM]
CCCCCCCC/C=C\CCCCCCCC(=O)OC(CO)CO | inactive | –
CCc1cccc(N(C)C(N)=Nc2cccc3ccccc23)c1 | inactive | –
CN1CCN(CCCN2c3ccccc3Sc3ccc(S(=O)(=O)N(C)C)cc32)CC1 | inactive | –
O=C(CCCCCCCCC#CI)Oc1ccccc1 | inactive | –
COCCOC(=O)C1=C(C)NC(C)=C(C(=O)OC/C=C/c2ccccc2)C1c1cccc([N+](=O)[O-])c1 (stereo unspecified) | inactive | –
CCOCCn1c(C2CCN(CCc3ccc(C(C)(C)C(=O)O)cc3)CC2)nc2ccccc21 | inactive | –

experiment: qHTS assay to identify small molecule agonists of the retinoic acid receptor (RAR) signaling pathway (AID 1159553); details: C3RL4 RARE luciferase reporter, agonist, 6 h; series mostly up to 73.3 µM
Procedure, shortened: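 Compounds dissolved in DMSO were pinned onto C3RL4 cells seeded the previous day, and plates were held 6 hr at 37 C. RARE-driven luciferase output was then read by luminescence.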

Compound | Potency
CCCCOC(=O)CCS | inactive
CC(=N\O)/C(C)=N/O | inactive
CC#N | inactive
CC1(C)O[C@@H]2C[C@H]3[C@@H]4CCC5=CC(=O)C=C[C@]5(C)[C@H]4[C@@H](O)C[C@]3(C)[C@]2(C(=O)CO)O1 | inactive
CO[C@H]1C=CO[C@@]2(C)Oc3c(C)c(O)c4c(O)c(c5c(c4c3C2=O)=NC2(CCN(CC(C)C)CC2)N=5)NC(=O)/C(C)=C\C=C/[C@H](C)[C@H](O)[C@@H](C)[C@@H](O)[C@@H](C)[C@H](OC(C)=O)[C@@H]1C | inactive
CC(=O)Nc1ccc(N)cc1 | inactive
CCC(C)=O | inactive
Brc1cc(-c2ccc(Br)c(Br)c2Br)cc(Br)c1Br | inactive
CN1CCCN=C1/C=C/c1cccs1 | inactive
O=C(CCCN1CCC(O)(c2ccc(Br)cc2)CC1)c1ccc(F)cc1 | inactive
Nc1nc(Cl)nc2c1ncn2[C@@H]1O[C@H](CO)[C@@H](O)[C@@H]1F | inactive
Fc1c(F)c(F)c(Br)c(F)c1F | inactive
C[C@]12CCC(=O)C=C1C=C[C@@H]1[C@@H]2CC[C@@]2(C)[C@H]1CC[C@@]21CCC(=O)O1 | inactive
Cc1ccc(S(=O)(=O)NC2CCCCC2)cc1 | inactive
N#C/C(=C1/SC[C@@H](c2ccc(Cl)cc2Cl)S1)n1ccnc1 | inactive
Nc1ccc(Cl)cc1[N+](=O)[O-] | inactive
O=C1OCCN1/N=C/c1ccc([N+](=O)[O-])o1 | inactive
CC(=O)OCC(=O)[C@H]1CC[C@H]2[C@@H]3CCC4=CC(=O)CC[C@]4(C)[C@H]3CC[C@]12C | inactive
CCCCCCCC/C=C\CCCCCCCC(=O)OC(CO)CO | inactive
CCc1cccc(N(C)C(N)=Nc2cccc3ccccc23)c1 | inactive
O=C(CCCCCCCCC#CI)Oc1ccccc1 | inactive
COCCOC(=O)C1=C(C)NC(C)=C(C(=O)OC/C=C/c2ccccc2)C1c1cccc([N+](=O)[O-])c1 (stereo unspecified) | inactive

experiment: qHTS assay to identify small molecule antagonists of the estrogen related receptor (ERR) signaling pathway - cell viability counter screen (AID 1224818); details: ERR reporter cell line viability counter screen; series mostly up to 46.1 µM;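 note: viability measured after 17.5 h of compound exposure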
Procedure, shortened: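 Cytotoxicity check run alongside the ERR antagonist screen: cells exposed to test compounds 17.5 h at 37 C, viability taken as CellTiter-Fluor fluorescence intensity.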

Compound | outcome
CCC1(C)CC(=O)NC1=O (stereo unspecified) | inactive
Cc1ccccc1N1C(=O)c2cc(S(N)(=O)=O)c(Cl)cc2NC1C (stereo unspecified) | inactive
CCc1cccc(N(C)C(N)=Nc2cccc3ccccc23)c1 | inactive

experiment: qHTS assay to identify small molecule antagonists of the estrogen related receptor (ERR) signaling pathway from Tox21 library - cell viability counter screen (AID 1224834); details: ERR reporter cells viability, CellTiter-Fluor, 17.5 h; series mostly up to 92.4 µM; note: nearly all actives have a fitted effect of over 30% in size; note: potency is the fitted concentration of half-maximal effect
Procedure, shortened: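 In this quantitative HTS format, ERR cells receive compounds in DMSO and are incubated for 17.5 h at 37 C. Live-cell protease activity is then detected with CellTiter-Fluor.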

Compound | Potency | viability change, negative = cytotoxic
CCCCOC(=O)CCS | inactive | –
CC(=N\O)/C(C)=N/O | inactive | –
CC#N | inactive | –
Oc1cc(O)c(Cl)cc1Cl | inactive | –
CC1(C)O[C@@H]2C[C@H]3[C@@H]4CCC5=CC(=O)C=C[C@]5(C)[C@H]4[C@@H](O)C[C@]3(C)[C@]2(C(=O)CO)O1 | inactive | –
CO[C@H]1C=CO[C@@]2(C)Oc3c(C)c(O)c4c(O)c(c5c(c4c3C2=O)=NC2(CCN(CC(C)C)CC2)N=5)NC(=O)/C(C)=C\C=C/[C@H](C)[C@H](O)[C@@H](C)[C@@H](O)[C@@H](C)[C@H](OC(C)=O)[C@@H]1C | 47.5 µM (active) | –
CC(=O)CC(c1ccc([N+](=O)[O-])cc1)c1c(O)c2ccccc2oc1=O (stereo unspecified) | inactive | –
CCCCC(CC)COC(=O)COc1ccc(Cl)cc1C (stereo unspecified) | inactive | –
CCC(C)=O | inactive | –
C1COCO1 | inactive | –
Brc1cc(-c2ccc(Br)c(Br)c2Br)cc(Br)c1Br | inactive | –
O=S(=O)(c1ccccc1)c1ccc(Cl)cc1 | inactive | –
CC1CN(c2cc3c(cc2F)c(=O)c(C(=O)O)cn3-c2ccc(F)cc2F)CCN1 (stereo unspecified) | – | 4.3% [at 8.39 µM]
CCCCCCCC/C=C\CCCCCCCC(=O)OC | inactive | –
CCC1(C)CC(=O)NC1=O (stereo unspecified) | inactive | –
O=C(O)c1snc(Cl)c1Cl | inactive | –

Compound | Potency | viability change, negative = cytotoxic
Cc1cc(C(=C2C=CC(=Nc3ccc(S(=O)(=O)O)cc3S(=O)(=O)O)C=C2)c2ccc(Nc3ccc(S(=O)(=O)O)cc3)cc2)ccc1N | inactive | –
Nc1nc(Cl)nc2c1ncn2[C@@H]1O[C@H](CO)[C@@H](O)[C@@H]1F | inactive | –
Fc1c(F)c(F)c(Br)c(F)c1F | inactive | –
O=[N+]([O-])c1cccc(S(=O)(=O)NCCNS(=O)(=O)c2cccc([N+](=O)[O-])c2)c1 | inactive | –
O=C(C(=O)c1ccccc1)c1ccccc1 | inactive | –
C[C@]12CCC(=O)C=C1C=C[C@@H]1[C@@H]2CC[C@@]2(C)[C@H]1CC[C@@]21CCC(=O)O1 | inactive | –
CO[Si](C)(OC)OC | inactive | –
O=C1OCCN1/N=C/c1ccc([N+](=O)[O-])o1 | inactive | –
CC(=O)OCC(=O)[C@H]1CC[C@H]2[C@@H]3CCC4=CC(=O)CC[C@]4(C)[C@H]3CC[C@]12C | inactive | –
CCC(C)(O)CCC=C(C)C (stereo unspecified) | inactive | –
CCCC(=O)O[C@]1(C(=O)COC(=O)CC)CC[C@H]2[C@@H]3CCC4=CC(=O)CC[C@]4(C)[C@H]3[C@@H](O)C[C@@]21C | – | 2.61% [at 19 µM]
CCCCCCCC/C=C\CCCCCCCC(=O)OC(CO)CO | inactive | –
CCc1cccc(N(C)C(N)=Nc2cccc3ccccc23)c1 | inactive | –
CN1CCN(CCCN2c3ccccc3Sc3ccc(S(=O)(=O)N(C)C)cc32)CC1 | 26.6 µM (active) | –
O=C(CCCCCCCCC#CI)Oc1ccccc1 | inactive | –
CCOCCn1c(C2CCN(CCc3ccc(C(C)(C)C(=O)O)cc3)CC2)nc2ccccc21 | inactive | –
